Only a selection was taken, and hits are over-represented in it overall.
AmpC inh no detg = blocks E. coli AmpC beta-lactamase in detergent-free assay. AmpC nitrocefin hydrolysis, absorbance 480 nm, 0.0001% Triton. Potency, µM (top dose mostly 57.1 µM), usual class: inhibitors. 330,000 tested, 0.52% active. P00811. AID 485341; further: nearly all actives have a fitted effect of over 20% in size
Target sequence (P00811 whole entry, looked up): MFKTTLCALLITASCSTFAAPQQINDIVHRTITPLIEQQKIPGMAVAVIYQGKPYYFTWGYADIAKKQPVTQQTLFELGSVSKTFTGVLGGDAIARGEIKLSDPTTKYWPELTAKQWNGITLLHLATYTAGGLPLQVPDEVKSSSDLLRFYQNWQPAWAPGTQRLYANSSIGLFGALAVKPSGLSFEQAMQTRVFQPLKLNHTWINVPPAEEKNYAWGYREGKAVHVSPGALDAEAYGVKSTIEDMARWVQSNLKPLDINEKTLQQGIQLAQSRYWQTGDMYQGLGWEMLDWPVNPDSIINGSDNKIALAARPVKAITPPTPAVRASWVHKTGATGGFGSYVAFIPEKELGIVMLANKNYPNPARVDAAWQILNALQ
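AmpC (5.3 nM in the dispensed reagent) in 20 mM phosphate pH 7.0 with 0.01% (detergent screen) or 0.0001% Triton X-100 was preincubated with compounds for 15 min at room temperature. Nitrocefin was then added from an 800 uM solution, and hydrolysis was followed at 480 nm.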
NS1 inh = inhibitors of influenza NS1 protein function. 270,000 tested, 0.4% active. AID 2326. Potency, µM (titrated, usually from 46.1 µM); calls by dose curve; further: actives are rising curves; nearly all actives have a fitted effect of over 50% in size
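S. cerevisiae expressing influenza A NS1, grown in glucose, washed, then diluted 1:100 into pH 6.0 -URA galactose medium with 23 nl compound. Growth recovery read as OD600; NS1-free strain serves as control.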
AmpC inh detg = AmpC beta-lactamase inhibition with detergent present. P00811. AID 485294. AmpC hydrolysis of nitrocefin, absorbance 480 nm, 0.01% Triton. Potency, µM (titrated, usually from 114 µM), usual class: inhibitors. 370,000 tested, 0.041% active; further: nearly all actives have a fitted effect of over 25% in size
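20 mM phosphate pH 7.0 + 0.01% (detergent screen) or 0.0001% Triton X-100; 5.3 nM AmpC reagent; cpd preinc 15 min RT; nitrocefin (800 uM stock) to start; A480 q20 s × 4 min; Activity was normalised to no-enzyme and no-compound control wells.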
Shiga inhibitor = Shiga toxin inhibition; 290,000 tested, 9.2% active; AID 2315; inhibition, % at 38.7 µM; Vero cells, Shiga toxin protein synthesis inhibition reporter; in the data active means inhibition mostly above about 28%, no sharp cut-off; inactive means mostly below about 43%
Cycloheximide cs = affects cycloheximide protein synthesis inhibition readout, counter-screen; AID 2314; cell reporter, cycloheximide protein synthesis inhibition counterscreen; 300,000 tested, 12% active; max response, %; in the data active means max response mostly above about 13%, no sharp cut-off; inactive means mostly below about 14%; further: read at 38.3 µM for the half of the compounds with a filed dose
Numbers stand for hits; n = inactive; u = inconclusive; x = not tested or not shown; + = active, no number; [ ] = another dose, or the depositor's remark. Unless noted, the call rests on the fitted dose curve; in most records, active means well fitted curve in the direction sought with a large enough effect; inconclusive means small, poorly fitted or top-dose-only effect, or another doubt; inactive means no such curve, though single readings can be large; an effect the other way counts as inactive or inconclusive.

SMILES	AmpC inh no detg	NS1 inh	AmpC inh detg	Shiga inhibitor	Cycloheximide cs
O=C(Nc1cccc2cccnc12)c1ccc(Br)cc1	x	x	x	n	31
O=C(COC(=O)c1ccccc1F)NC1CCCC1	n	n	n	36	37
Cc1ccc(C)c(-n2c(N)c(C#N)c3nc4ccccc4nc32)c1	x	x	n	x	x
CCc1ccc(OCc2ccccc2C(=O)Nc2ccc3nc(C)cc(N)c3c2)cc1	x	x	x	35	n
CCOC(=O)Cc1cnc(NC(=O)c2ccccc2)s1	n	n	n	91	53
CS(=O)(=O)N1CCN(c2nc3ccccc3s2)CC1	n	n	n	n	12
O=C(NC1CC1)c1ccc(N2CCCCC2)c([N+](=O)[O-])c1	n	n	n	78.8	16.5
OCC1CCCN(C(=S)Nc2ccc(Nc3ccccc3)cc2)C1 (configuration not stated)	n	n	n	61.3	29.3
O=C(NCCc1ccccc1F)C1CCCN(c2nc3ccccc3s2)C1 (configuration not stated)	n	n	n	n	n
Cn1cccc1/C=C1\C(=O)NC(=O)N(Cc2ccco2)C1=O	n	x	n	n	n
CN1CCC(NC(=O)c2cccc(Oc3ccccc3)c2)CC1	n	n	n	n	n
O=C(NCC(=O)N1CCOCC1)c1ccc(Br)cc1	n	n	n	n	n
CCCCCOc1ccc(CSc2ncn[nH]2)cc1	n	n	n	72	39
COc1ccc(NC(=O)Nc2nc3ccccc3s2)cc1	n	n	n	114	44
O=C(Nc1cccc(C(=O)N2CCCCCC2)c1)c1ccco1	n	n	n	n	10
Cc1cc(=O)oc(C)c1C(=O)NCc1c(F)cc(F)cc1F	n	n	n	n	28.0
CCOC(=O)c1c(NC(=O)c2cc(-c3ccc(OC)cc3)on2)sc(C)c1C	x	x	n	x	x
COc1ccc(OC)c(-c2cc(C(=O)Nc3c(C)nn(Cc4ccc(C)cc4)c3C)no2)c1	x	x	n	x	x
COc1ccccc1CN(C)C(=O)CN1C(=O)c2ccccc2C1=O	n	n	n	n	n
Cc1cc(C(=O)CN2C(=O)C(=O)N(Cc3ccccc3)C2=O)c(C)n1Cc1ccccc1	n	x	x	x	x
CC(OC(=O)c1ccc(S(=O)(=O)NCc2ccco2)cc1)C(=O)Nc1ccc(Cl)cn1 (configuration not stated)	n	n	n	68	38
Cc1cc2oc(=O)cc(CN3CCc4ccccc43)c2cc1Cl	n	n	n	n	n
O=C(Nc1ccc(F)cc1F)c1ccc(-n2cnc3cccnc32)cc1	x	x	n	x	x
Cc1cccc(N2CCN(C(=O)c3ccc4ncsc4c3)CC2)c1C	n	n	n	72	30
CCc1ccc(NC(=O)N(Cc2ccco2)C(C)c2cccs2)cc1 (configuration not stated)	n	n	n	52	21
SMILES	AmpC inh no detg	NS1 inh	AmpC inh detg	Shiga inhibitor	Cycloheximide cs
O=C(Nc1cccc(Cl)c1)N1CCc2ccccc2C1	n	n	u	35	34
COC(=O)Nc1ccc(Cl)c(Cl)c1	x	x	x	n	n
CCC(C)NC(=O)c1ccc(NC(=O)C2=C(C)OCCS2)cc1 (configuration not stated)	n	n	n	n	n
CCOC(=O)c1ccc(N2C(=O)C3C(/C=C/c4ccccc4)OC4(C(=O)c5ccccc5C4=O)C3C2=O)cc1 (configuration not stated)	n	u	n	n	n
Cc1[nH]c2ccccc2c1/C=N/NC(=O)c1cccc(S(=O)(=O)Nc2cccc(C(F)(F)F)c2)c1	4.5µM	n	n	n	n
COc1ccc(Cl)cc1NC(=O)CN(C)C(=O)c1ccc(-n2cncn2)cc1	n	x	x	x	x
CSc1ccc(-c2nc(CSCC(=O)N3CCOCC3)c(C)o2)cc1	n	n	n	107.6	26.9
CC(=O)c1ccc(N2C(=O)[C@@H]3[C@H](C2=O)[C@H]2c4ccccc4C=NN2[C@@H]3C(C)=O)cc1	n	n	n	n	10
CCC(C)c1ccc(Nc2ncccc2C#N)cc1 (configuration not stated)	n	n	u	69	38
c1ccn2cc(-c3ccc4c(c3)OCCO4)nc2c1	n	x	n	n	n
O=C(CSC1=Nc2ccccc2C2=NC(Cc3ccccc3)C(=O)N12)Nc1ccccc1C(F)(F)F (configuration not stated)	x	x	n	x	x
CSc1nc(-c2ccccc2)nn1C(=O)c1ccccc1	n	n	u	n	14.4
CCSc1ccc(NC(=O)c2cccnc2)cc1	n	n	n	n	34
Cn1cccc1-c1cc(C(=O)N/N=C/c2ccc(Cl)cc2)[nH]n1	n	n	u	n	n
N#CCSc1nc2ccccc2o1	n	n	n	n	n
CS(=O)(=O)CC(=O)Nc1ccc2nc3n(c(=O)c2c1)CCCCC3	n	n	n	n	n
COc1ccc(CCNC(=O)C2CC(c3ccc([N+](=O)[O-])cc3)=NO2)cc1 (configuration not stated)	n	n	n	43	33
Cc1nn(-c2ccccc2)c(Cl)c1/C=N/NC(=O)c1ccnn1C	n	n	n	107	34
COc1ccc(C(=O)Cc2cc(OC)c(OC)cc2[N+](=O)[O-])c(OC)c1	n	n	n	n	n
COC(=O)COc1ccc(C)cc1-n1nc2ccccc2n1	n	n	n	n	n
COC(=O)c1ccc(NC(=O)N2CCN(Cc3cc(=O)n4nc(-c5ccc(C)cc5)sc4n3)CC2)cc1	x	x	n	x	x
Cc1cc(C)c(O)c(-c2cc(C(=O)Nc3ccc(S(=O)(=O)N4CCOCC4)cc3)[nH]n2)c1	n	n	n	n	n
Cc1ccc2nc(-c3c[nH]c4ccccc34)c(Nc3ccccc3C)n2c1	x	x	n	x	x
CCCn1c(C(C)C)n[nH]c1=S	n	n	n	n	n
COc1ccc(C(=O)CC(=O)C(=O)Nc2ccccc2)cc1	n	n	n	n	n
SMILES	AmpC inh no detg	NS1 inh	AmpC inh detg	Shiga inhibitor	Cycloheximide cs
COc1nc(C)nc(NC(=O)NS(=O)(=O)c2ccc(C)cc2)n1	n	n	u	n	n
Cc1cc(N(C)Cc2ccccc2)nc2cc(O)ccc12	n	n	n	44	20
CCOC(=O)N/N=C/c1cccc(Cl)c1Cl	n	n	n	79	40
O=C(COC(=O)c1cncc(Br)c1)NC1CCCC1	n	x	n	n	n
O=C(Nc1cccc(NC(=O)c2ccc(Br)o2)c1)c1ccccc1	n	n	n	n	n
O=C(C1CC1)N(Cc1ccco1)c1nc(-c2ccccc2)cs1	n	n	n	n	8.3
O=C(O)c1cc(N/N=C/c2cccnc2)ccc1Cl	n	n	n	133.2	62.9

Source: PubChem (National Center for Advancing Translational Sciences (NCATS))
